Screening results from PubChem BioAssay.
FBW7 activator = activators of human E3 ligase FBW7; Q969H0; AlphaScreen FBW7–phospho-cyclin E peptide binding, activator screen; normalized activity (activation), % at 26.1 µM; 0.13% of 650,000 active; in the data active = normalized activity above about 1.9%;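 note: purified mutant Fbw7 with reduced substrate affinity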
TEAD-YAP inh = TEAD-YAP interaction inhibition. HEK-TIYL cells, TEAD-Gal4/YAP UAS-luciferase luminescence. inhibition, % at 9.12 µM. 1.4% of 640,000 active; in the data active = inhibition above about 32%;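 note: 0% = median of test compound wells and 100% = reference inhibitor wells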
GPR151 ag = activators of human GPR151 | activation, % at 11.2 µM | 1% of 650,000 active | AID 1508602 | Q8TDV0 | PathHunter beta-arrestin GPR151 cells, luminescence; in the data active = activation above about 4.9%;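 note: 0% = median of compound wells and 100% = cells with positive control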
Target sequence (Q8TDV0 whole entry, looked up): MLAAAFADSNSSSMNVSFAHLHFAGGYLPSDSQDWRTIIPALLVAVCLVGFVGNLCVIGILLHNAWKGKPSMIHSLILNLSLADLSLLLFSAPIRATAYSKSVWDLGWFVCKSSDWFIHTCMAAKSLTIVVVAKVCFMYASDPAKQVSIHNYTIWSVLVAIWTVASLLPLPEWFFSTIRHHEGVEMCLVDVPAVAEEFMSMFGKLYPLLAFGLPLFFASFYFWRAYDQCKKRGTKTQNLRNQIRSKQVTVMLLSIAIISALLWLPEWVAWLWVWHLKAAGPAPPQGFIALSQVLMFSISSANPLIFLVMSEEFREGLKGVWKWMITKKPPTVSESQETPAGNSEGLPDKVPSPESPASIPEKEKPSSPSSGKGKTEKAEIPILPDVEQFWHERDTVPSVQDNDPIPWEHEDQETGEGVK
MITF inh = human MITF inhibition, primary screen. 0.91% of 650,000 active. inhibition, % at 2.6 µM. AlphaScreen MITF homodimerization, bead proximity signal. AID 1259374. O75030; in the data active = inhibition above about 50%;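 note: 0% = vehicle wells with protein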
GPR151 conf act = human GPR151 activation, confirmation screen. GPR151 PathHunter beta-arrestin cells, luminescence, 90 min; % of EA-reagent control over plate median. activation, % at 11.2 µM. shares compounds with GPR151 ag. AID 1508609. 6,700 tested, under 10 active;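 active = mean percent activation across replicates above the confirmation screen cutoff of 4.91%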
GPR119 counter = activates human GPR119 in a GPR151 counter-screen; shares compounds with GPR151 ag; 0.3% of 6,700 active; AID 1508611; activation, % at 11.2 µM; GPR119 PathHunter beta-arrestin cells, luminescence, 90 min; 0 = compound-well median, 100 = enzyme-acceptor control;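 active = mean percent activation in the counterscreen above 29.09%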;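 note: counterscreen on off-target GPR119 to flag nonselective hits from the GPR151 activator screen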
An asterisk follows results filed as active; x = not tested or not shown; ! = not active in a repeat. An excerpt weighted towards active compounds, which were near 3.4% of everything screened.

SMILES | FBW7 activator | TEAD-YAP inh | GPR151 ag | MITF inh | GPR151 conf act | GPR119 counter
CCN(CC)c1ccc(Nc2nc(-c3c(C)nc4ncccn34)cs2)cc1 | -0.3 | 3.3 | -2.2 | 2.7 | x | x
Cc1cc(C(=O)Nc2ccc(F)cc2F)no1 | 1.0 | -27.2 | 6.5* | 8.2 | 0.4 | -3.1
C[C@]1(Cn2ccnn2)[C@H](C(=O)O)N2C(=O)C[C@H]2S1(=O)=O | 0.0 | -1.9 | 10.1*! | 8.3 | 0.9 | 6.9
NC(=O)NC(CC(=O)O)c1ccc(Cl)cc1 (stereo not given) | 0.1 | 8.7 | 7.7* | -5.7 | -0.2 | -3.8
C=CCn1c(C)cc(C(=O)COC(=O)CNC(=O)c2ccc(OCC)c(OCC)c2)c1C | -0.1 | -1.0 | 9.6* | 5.2 | 0.5 | 2.4
CCOC(=O)Cn1nnnc1CN(Cc1ccccc1)Cc1cc2cc(C)ccc2[nH]c1=O | 0.0 | -18.5 | 6.4* | 2.9 | -1.4 | -15.2
CCCCCCSc1nnc2c(n1)OC(c1ccc(C)o1)N(C(C)=O)c1ccccc1-2 (stereo not given) | 0.2 | 6.1 | 1.3 | 9.0 | x | x
CC(Oc1ccc(Br)cc1)C(=O)Nc1ccc(C(N)=O)cc1 (stereo not given) | -0.3 | 8.3 | 5.7* | -7.4 | -0.2 | -2.0
CCCCOC(=O)C1C2C=CC3(CN(C4CCCCC4)C(=O)C13)O2 (stereo not given) | 0.0 | 2.0 | 5.8* | 11.2 | 0.6 | 1.2
N#C/C(=C/c1ccc(N2CCOCC2)c([N+](=O)[O-])c1)c1nc2ccccc2[nH]1 | -0.1 | -18.9 | 5.2* | -25.3 | -1.6 | -6.1
O=C(N/N=C/c1ccc(O)c(O)c1)c1cc(O)cc(O)c1 | 0.3 | 16.5 | -1.3 | 19.3 | x | x
OCCC1CN(Cc2ccco2)CCN1C1CCCCC1 (stereo not given) | 0.0 | 8.1 | -0.5 | 16.6 | x | x
COc1ccc(C2C(C(=O)Nc3nc4ccc(Br)cc4s3)=C(C)NC3=C2C(=O)CC(C)(C)C3)c(OC)c1 (stereo not given) | -0.3 | 0.6 | 4.5 | -10.7 | x | x
O=C(CC1(O)C(=O)Nc2ccc(Cl)cc21)c1ccc(Br)cc1 (stereo not given) | 0.0 | 13.4 | -0.1 | 0.3 | x | x
Cc1ccc(C(O)(c2nc3ccccc3[nH]2)C(F)(F)F)c(O)c1 (stereo not given) | 0.0 | -14.2 | -0.4 | 3.6 | x | x
CCCCNC(=O)C(C(=O)c1ccccc1)n1ccccc1=O (stereo not given) | 0.0 | -0.6 | 0.3 | -2.1 | x | x
CCOC(=O)Cn1nnnc1CN(Cc1cc2c(C)cc(C)cc2[nH]c1=O)C1CCCC1 | 0.6 | -1.1 | -1.4 | 9.4 | x | x
Cc1c(C(=O)Nc2ccc(NC(=O)c3ccco3)c(Cl)c2)cccc1[N+](=O)[O-] | 0.3 | 5.8 | 7.3* | 13.6 | 0.9 | 12.8
CN(C)/N=C/c1ccc(OC(=O)c2ccccn2)cc1 | -0.3 | -4.9 | -1.6 | 43.4 | x | x
Cc1cc2ccccc2n1CCNC(=O)c1cccc(F)c1 | -0.4 | -2.6 | -1.0 | -10.2 | x | x
Cc1ccc(N=NNc2cccc([N+](=O)[O-])c2)cc1 | 0.1 | -4.0 | 5.9* | -3.8 | -0.2 | -6.1
O=C(Nc1cccnc1)c1cc2n(n1)C(C(F)(F)F)CC(c1ccc(Cl)cc1)N2 (stereo not given) | -0.1 | -23.1 | 5.0* | -5.2 | 0.9 | 2.5
CCOc1ccc(-n2c(CNC(=O)c3ccc(S(=O)(=O)N(C)C)cc3)nnc2SCC(=O)Nc2nnc(C)s2)cc1 | -0.1 | -1.3 | 0.4 | -5.9 | x | x
Cc1ccc(-n2[nH]c(C)c(C=Nc3cccc(C(=O)O)c3)c2=O)cc1 | -0.1 | -12.0 | 5.4*! | 14.6 | 0.2 | -0.3
Cc1ccc(NC(=O)C(CC(=O)O)C2CCCO2)cc1 (stereo not given) | 0.1 | -4.7 | 18.6* | 3.6 | 0.9 | -3.3
CCC(C)NCCOc1ccccc1C (stereo not given) | 0.3 | 10.2 | 0.1 | 22.8 | x | x
Cc1ccc(Cl)c2c1NC(=O)C21SCCS1 | 0.0 | -7.7 | 8.6* | 3.3 | -0.8 | 2.1
Cc1ccc(C(=O)CSc2nc(N)cc(=O)[nH]2)cc1C | 0.0 | -5.9 | 5.9* | -10.3 | 0.7 | 3.0
COc1cc2c(cc1OC)C(COc1ccc(F)cc1)NCC2 (stereo not given) | 0.0 | 6.0 | 7.1* | 0.6 | 0.0 | 1.1
O=C(Nc1ccc(F)cc1F)c1noc2c1COc1ccccc1-2 | -0.1 | -58.7 | 0.6 | -3.9 | x | x
